What all share (assay): NCI-60 one-dose screen, 48 h (100 = growth as untreated, 0 = no growth, -100 = all killed)
Holding throughout (details): 10 µM

The subject of assay [1] is NCI-H23 lung.
Assay [2] has as its system NCI-H226 lung.
Assay [3] has as its system NCI-H322M lung.
Assay [4] has as its system HOP-62 NSCLC.
Assay [5] concerns NCI-H460 lung.
Assay [6] has as its system HOP-92 NSCLC.
The subject of assay [7] is NCI-H522 lung.
For assay [8], the system named is A549/ATCC NSCLC.
The test system of assay [9] is 786-0 renal.
In assay [10] the test system is COLO 205 colon.
Assay [11] relates to DU-145 prostate.
In assay [12] the test system is K-562 leukemia.
Assay [13] has as its system MALME-3M melanoma.
In assay [14] the test system is MDA-MB-231 breast.
The subject of assay [15] is SF-268 CNS.
The test system of assay [16] is SF-295 CNS.
Assay [17] deals with SF-539 CNS.
Assay [18] deals with UACC-257 melanoma.
Assay [19] relates to M14 melanoma.
The test system of assay [20] is RXF 393 renal.

The panel holds about 83,000 compounds, 20% with a hit somewhere; the sample as a whole holds those more often.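 Single-dose data. Exposure time 48 hours. Values below 10 considered active.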 Unmarked numbers belong to inactive results. Active and inactive are the calls of the source.

Take `COc1ccc(C2N(c3ccc(Br)cc3)N=C(C(C)=O)N2[C@H]2[C@H](OC(C)=O)O[C@H](COC(C)=O)[C@@H](OC(C)=O)[C@@H]2OC(C)=O)cc1` (some centres not stated): the growth in assay [1] was 75.4%; in [2] it was 69.6%; in [3] it was 73.7%; in [4], 92%; in [5], 52.1%; in assay [6], 79.2%. Also, the growth in [7] was 48.1%; in assay [8], 66.1%; in assay [9] it was 92.6%; in assay [10], 88.1%; in assay [11], 85.7%; in [12], 65%. Besides, the growth in assay [13] is 93.4%; in [14], 72.1%; in [15], 74.9%; in assay [16] it was 64.1%; in assay [17], 80.7%; in assay [18] it was 89.9%. In addition, in [19], the growth was 81.5%.

Turning to `Cn1cc(/C=N/Nc2ccnc3cc(Cl)ccc23)c2ccccc21`, the growth was -84.1% (active) in assay [1]; -67.5% (active) in assay [2]; -99.6% (active) in [3]; -63.8% (active) in [4]; -67.5% (active) in [5]; -68% (active) in assay [6]. The growth in assay [7] is -68.1% (active); in [8] it was -39% (active); in assay [9], -65.2% (active); in [10] it was -59% (active); in [11] it was -92.7% (active); in assay [12], 2.82% (active). For the same molecule, the growth is -82.1% (active) in [13]; -90.4% (active) in assay [14]; -73.9% (active) in assay [15]; -93.9% (active) in assay [16]; -92% (active) in assay [17]; -71% (active) in assay [18]. In assay [19], the growth is -66.9% (active).

Turning to `Cc1ccc(C(=O)Nc2ccc(-n3c(C)nc4c(cnn4-c4ccccc4)c3=O)cc2)cc1`, the growth in assay [1] is 53.6%; in [2], 54.8%; in [3] it was 87.3%; in assay [4] it was 78.8%; in assay [5], 75.4%; in [6], 93.3%. Besides, the growth in assay [7] is 71.2%; in assay [8] it was 65.8%; in assay [9] it was 86.1%; in assay [10] it was 77.4%; in assay [11], 84.9%; in [12], 31.2%. The growth is 67.7% in [13]; 87.9% in assay [20]; 96.3% in [15]; 50.6% in assay [16]; 81.4% in assay [17]; 42% in [18]. In addition, in assay [19], the growth was 73.2%.

`O/N=C(\CSc1nnc(-c2c[nH]c3ccccc23)n1-c1ccccc1)c1ccc(Br)cc1`: the growth in assay [1] is 14.1%; in [2], 6.3% (active); in [3] it was -72.7% (active); in assay [4], -54.8% (active); in assay [5], -21.9% (active); in [6], -11.2% (active). Further, the growth in assay [7] is -29.7% (active); in [8] it was -18.2% (active); in [9] it was 34.7%; in assay [10], -41.2% (active); in assay [11], -88.5% (active); in assay [12] it was -11.1% (active). For the same molecule, the growth is -10.2% (active) in assay [13]; -84.2% (active) in assay [14]; -55.6% (active) in [15]; -15% (active) in assay [16]; -64.9% (active) in [17]; -8.6% (active) in assay [18]. The growth in assay [19] was -67.7% (active).

In the case of `C=C[C@@]12CN3CC[C@]1(O)[C@@](C(=O)OC)(CO2)c1[nH]c2ccccc2c1C3`, the growth in assay [1] is 78%; in assay [2], 83.1%; in assay [3], 93.7%; in assay [4] it was 99.5%; in assay [5], 87.2%; in [6], 54.9%. For the same molecule, the growth in assay [7] was 22.3%; in assay [8] it was 87.6%; in assay [9] it was 84%; in assay [10], 33.7%; in [11], 68.3%; in assay [12], 33.9%. Also, the growth is 95.5% in assay [13]; 76.9% in assay [14]; 85.3% in [15]; 71% in [16]; 71.9% in assay [17]; 49.7% in assay [18]. In addition, the growth in [19] was 64.4%.

Regarding `Cc1cc(C)nc(NS(=O)(=O)c2ccc(N/C(N)=N/c3nccc(-c4ccccc4)n3)cc2)n1`, the growth was 57.1% in assay [1]; 49.6% in assay [2]; 75.6% in assay [3]; 70.3% in assay [4]; 76.3% in assay [5]; 43.6% in assay [6]. Further, the growth is 76.2% in assay [7]; 63% in assay [8]; 72.1% in assay [9]; 91.1% in assay [10]; 88.8% in [11]; 49.3% in assay [12]. The growth in [13] was 63.3%; in assay [14] it was 59.4%; in [15] it was 82%; in assay [16], 52.2%; in assay [17] it was 70%; in [18], 94%. For the same molecule, the growth in [19] is 88.4%.

For `CC1CC(c2ccc(N(C)C)cc2)=NN1c1nc(O)c(C2=c3cc(Br)ccc3=NC2=O)s1` (configuration not stated), the growth in assay [1] was 1.13% (active); in [2], 77.8%; in assay [3], 112%; in [4] it was 92.7%; in assay [5] it was 63.8%; in assay [6], 83.8%. Further, the growth in assay [7] is 70.2%; in [8], 72.6%; in assay [9] it was 94%; in assay [10], 99.7%; in [11], 93.7%; in [12], 61.9%. Further, the growth in assay [13] is 99.4%; in assay [14], 99.8%; in [15], 91.7%; in [16], 68.9%; in assay [17] it was 92.3%; in assay [18], 91.2%. The growth in assay [19] was 84.8%.

Consider `O=C1Nc2ccc(F)cc2/C1=C/c1cccc(OCc2ccccc2)c1`, for which the growth in [1] was 24.8%; in [2] it was 35.3%; in assay [3] it was 47.6%; in assay [4], 48.4%; in assay [5], 7.06% (active); in assay [6] it was 18.8%. Also, the growth in [7] is 5.02% (active); in assay [8] it was 41.8%; in [9] it was 33.7%; in assay [10], 34.1%; in [11], 30.4%; in assay [12], 6.34% (active). Besides, the growth in [13] is 32.3%; in [20], -15.9% (active); in [15], 29.9%; in [16], 35.4%; in [17], 19.8%; in assay [18] it was 26.6%. For the same molecule, in assay [19], the growth was 17.3%.
